Screen size: about 5,500 compounds; about 2,000 (36%) were called active. Roughly 18% stayed inconclusive and do not appear here. Rule as the data show it: active = normalized growth mostly below about 0.91 (no sharp cut-off); inconclusive = no clear call, values can overlap the other calls; inactive = mostly above about 0.92. This is one part of the list.
Experiment: chemical genetic growth profiling, strain panel (AID 1159580);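 also: tested at 20 µM; growth read once vehicle control cultures reached saturation at 30 °C; 1 = growth at the plate median or of vehicle wells; lower values mean less growth of the strain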
Settings: growth OD
[1] = S. cerevisiae deletion strains, locus YAL013W, strain DEP1, hits give low values
[2] = S. cerevisiae deletion strains, locus YDL101C, strain DUN1, hits give low values
[3] = S. cerevisiae deletion strains, locus YDR150W, strain NUM1, hits give low values
[4] = S. cerevisiae deletion strains, locus YEL061C, strain CIN8, hits give low values
[5] = S. cerevisiae deletion strains, locus YGR078C, strain PAC10, hits give low values
[6] = S. cerevisiae deletion strains, locus YHR030C, strain SLT2, hits give low values
[7] = S. cerevisiae deletion strains, locus YHR087W, strain rtc3, hits give low values
[8] = S. cerevisiae deletion strains, locus YJR043C, strain POL32, hits give low values
[9] = S. cerevisiae deletion strains, locus YJR075W, strain HOC1, hits give low values
[10] = S. cerevisiae deletion strains, locus YLR039C, strain RIC1, hits give low values
[11] = S. cerevisiae deletion strains, locus YLR058C, strain SHM2 (second series), hits give low values
[12] = S. cerevisiae deletion strains, locus YLR085C, strain ARP6, hits give low values
[13] = S. cerevisiae deletion strains, locus YLR262C, strain YPT6, hits give low values
[14] = S. cerevisiae deletion strains, locus YML094W, strain GIM5, hits give low values
[15] = S. cerevisiae deletion strains, locus YMR219W, strain ESC1, hits give low values
[16] = S. cerevisiae deletion strains, locus YMR263W, strain SAP30, hits give low values
[17] = S. cerevisiae deletion strains, locus YNL153C, strain GIM3, hits give low values
[18] = S. cerevisiae deletion strains, locus YNL298W, strain CLA4 (second series), hits give low values
[19] = S. cerevisiae deletion strains, locus YNL322C, strain KRE1, hits give low values
[20] = S. cerevisiae deletion strains, locus YNR030W, strain Alg12, hits give low values
[21] = S. cerevisiae deletion strains, locus YPL055C, strain LGE1, hits give low values
[22] = S. cerevisiae deletion strains, locus YPL241C, strain CIN2, hits give low values
[23] = S. cerevisiae deletion strains, locus YPR135W, strain CTF4, hits give low values
[24] = S. cerevisiae strains, strain wild type, hits give low values

Measured: normalized growth

O=C1NN(c2ccccc2)C(=S)Nc2ccccc21
inactive: [1] 1 | S. cerevisiae deletion strains, locus YBR229C, strain ROT2, hits give low values 1.01 | [2] 0.988 | [3] 0.994 | [4] 1.01 | [5] 0.986 | [6] 0.986 | [7] 1 | S. cerevisiae deletion strains, locus YJL187C, strain SWE1, hits give low values 0.988 | [8] 0.997 | [9] 0.994 | [10] 0.994 | [11] 1 | [12] 0.984 | [13] 0.999 | [14] 0.987 | [15] 0.999 | [16] 0.996 | S. cerevisiae deletion strains, locus YMR307W, strain GAS1, hits give low values 0.965 | [17] 0.978 | [18] 1.01 | [19] 1.01 | [20] 1 | [21] 1.02 | [22] 0.98 | [23] 0.979 | [24] 1.01

S=C1NC2(CCCCC2)NN1c1ccccc1
inactive: [2] 0.92 | [3] 0.836 | [7] 0.987 | [8] 0.94 | [9] 0.908 | [11] 0.98 | [15] 0.956 | [19] 0.988
active: [1] 0.869 | S. cerevisiae deletion strains, locus YCL061C, strain MRC1, hits give low values 0.892 | [4] 0.14 | [5] 0.761 | [6] 0.1 | S. cerevisiae deletion strains, locus YKL190W, strain CNB1, hits give low values 0.0617 | [10] 0.116 | [12] 0.0768 | [13] 0.114 | [14] 0.0764 | [16] 0.895 | [17] 0.884 | [18] 0.0996 | [20] 0.0942 | S. cerevisiae deletion strains, locus YOL006C, strain TOP1, hits give low values 0.088 | [21] 0.759 | [22] 0.0946 | [23] 0.223 | [24] 0.0726
